# From PubChem BioAssay AID2401 (Southern Research Specialized Biocontainment Screening …, 2010)
# The whole screen tested about 2,200 compounds, of which about 530 (24%) were called active.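 How the source made its calls: active means inhibition above a set limit at one or more concentrations of the dose series; inactive means inhibition under that limit at every dose.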 The list is a sample of the results. Entries with a potency or affinity are not part of this list.
# Assay: S. Typhimurium nonspecific reporter signal inhibition – Salmonella Typhimurium, GFP fluorescence, counter-screen for PhoP regulon inhibitor project, dose response (AID 2401);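 further: S. typhimurium with Mg-insensitive nmpC-GFP reporter grown at 10 µM Mg2+; drop in reporter fluorescence reflects general culture growth inhibition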
# Details: 4 h; series mostly up to 150 µM; inhibition: at the top concentration
row,Structure (SMILES),inhibition
1,Cc1ccc(-n2c(C)cc(/C=N/NC(N)=S)c2C)cc1,29.6% (inactive)
2,O=C1c2ccccc2C2=Nc3ccccc3SC(c3cccc(F)c3)C12 (stereo unspecified),18% (inactive)
3,CC1C(C#N)=C(N)OC2=C1C(=O)CCC2 (stereo unspecified),-0.77% (inactive)
4,Cc1cccc(NC(=O)CCC(=O)OCc2ccc(Br)cc2)c1,-16% (inactive)
5,Cc1ccnc2nc(C(=O)Nc3ccc4c(c3)OCO4)nn12,-5.04% (inactive)
6,CN(C)c1ccc([C@@H]2[C@@H]([N+](=O)[O-])[C@H]3C=Cc4ccccc4N3[C@H]2C(=O)c2ccc(Cl)cc2)cc1,33.2% (inactive)
7,COc1ccc(OC)c(/C=N/NC(=O)c2cc3c(OC)c(OC)ccc3[nH]2)c1,-7.95% (inactive)
8,O=C(Cc1cccs1)Nc1cccc(-c2nc3cc4ccccc4cc3[nH]2)c1,-6.72% (inactive)
9,Cc1cc(/C=N/n2cnnc2)c(C)n1-c1ccc(OCc2ccc(F)cc2)cc1,-15.3% (inactive)
10,O=C(O)CC(NC(=S)NCc1ccccc1)C(=O)O (stereo unspecified),-29.4% (inactive)
11,COc1ccc(/C=N/Nc2cc(C)nc3c(C)cccc23)cc1,2.4% (inactive)
12,COC(=O)c1ccc(Nc2cc(C)nc3ccccc23)cc1,-28.9% (inactive)
13,O=c1c2oc3ccccc3c2ncn1Cc1ccc(Cl)cc1,-19.4% (inactive)
14,Cc1[nH]n(-c2ccccc2)c(=O)c1-c1ccc(Cl)cc1,-3.67% (inactive)
15,Cc1c(C(c2cccc([N+](=O)[O-])c2O)c2c(C)n(C)n(-c3ccccc3)c2=O)c(=O)n(-c2ccccc2)n1C,5.18% (inactive)
16,COc1ccc(OC)c(NC(=O)c2ccccc2NS(=O)(=O)c2cccc3cccnc23)c1,-10.6% (inactive)
17,Nc1nnc(SCc2ccc3c(c2)OCO3)s1,-26.3% (inactive)
18,CCOC(=O)C(NS(=O)(=O)c1ccccc1)(C(F)(F)F)P(=O)(OCC(C)C)OCC(C)C (stereo unspecified),-23.4% (inactive)
19,c1ccc(-c2cc(CSc3nc4ccccc4[nH]3)on2)cc1,1.38% (inactive)

row,Structure (SMILES),inhibition
1,Cc1ccc(N=Cc2sc(O)c3ccccc23)cc1,-41.8% (inactive)
2,N=c1sccn1CC(=O)Nc1ccccc1Oc1ccccc1,-13% (inactive)
3,O=C(NCCNc1ccc([N+](=O)[O-])cc1C(F)(F)F)c1ccccc1F,-7.25% (inactive)
4,O=C(NCCNc1ccc([N+](=O)[O-])cc1C(F)(F)F)c1ccc(F)cc1,31.5% (inactive)
5,O=C(NCC(=O)N(c1cccnc1)C(C(=O)NCc1ccco1)c1ccccc1)c1ccco1 (stereo unspecified),9.19% (inactive)
6,COc1ccc(N2C(=O)[C@@H]3[C@H](C2=O)[C@H]2c4ccccc4C=CN2[C@@H]3C(=O)Nc2ccccc2)cc1,28% (inactive)
7,CCCc1cc(C(=O)Cc2ccc(C(=O)OCC)o2)c(O)cc1O,23.5% (inactive)
8,CCOc1ccccc1NS(=O)(=O)c1ccc(Br)s1,-23.1% (inactive)
9,O=C(Oc1ccc(N(Cc2cccs2)C2=NS(=O)(=O)c3ccccc32)cc1)c1ccc(Cl)cc1,28.4% (inactive)
10,COc1ccc2c(c1)CC/C(=C\Nc1ccc3c(c1)OCO3)C2=O,-15.1% (inactive)
11,CN(C)CCNC(=O)c1ccc(COCC(F)(F)F)cc1,-10.8% (inactive)
12,CCN(CC)CCNC(=O)c1cn(CC)c2cc(N3CCN(C(=O)c4ccco4)CC3)c(F)cc2c1=O,-18% (inactive)
13,COC(=O)COc1ccc(S(=O)(=O)Nc2ccccc2SC)cc1,-26.3% (inactive)
14,Cc1cc(CNC(=O)Nc2ccc3c(c2)OCO3)nn1C,-5.69% (inactive)
15,O=C(NCc1cn2ccsc2n1)Nc1ccc(Cl)cc1,-22.4% (inactive)
16,Oc1ccc(Nc2nc(-c3cccs3)cs2)cc1,33% (inactive)
17,CC(C)c1ccc(NC(=O)N(CCc2nc3ccccc3[nH]2)C2CCCC2)cc1,-18.2% (inactive)
18,Brc1ccc2cccnc2c1,-23.6% (inactive)
19,O=C1C2C3c4ccccc4C(c4ccccc43)C2C(=O)N1c1cccc2cccnc12 (stereo unspecified),-20.1% (inactive)

row,Structure (SMILES),inhibition
1,C/C(=N/Nc1nc(-c2ccccc2)cc(-c2ccc(F)cc2)n1)c1cccc(N)c1,-5.41% (inactive)
2,CC(=O)Nc1c(C#N)c(C(C)(C)C)cn1C,1.65% (inactive)
3,CCOc1cc(C2C(C(=O)OC)=C(C)N=C3SCCC(=O)N32)ccc1OC(C)=O (stereo unspecified),-28.1% (inactive)
4,O=C(NCc1ccc2c(c1)OCO2)c1ccc(-n2cnnn2)cc1,-4.67% (inactive)
5,CCCN1C(=O)SC(CC(=O)Nc2ccc(Br)cc2)C1=O (stereo unspecified),8.66% (inactive)
6,CCn1c(C)cc(=S)c2ccccc21,-47% (inactive)
7,O=C(NCCCN1CCCC1=O)c1ccc(Cl)c(NS(=O)(=O)c2ccc(F)cc2)c1,-14.2% (inactive)
8,CC1CCCCN1Cc1cnc(Cl)s1 (stereo unspecified),-20.6% (inactive)
9,Oc1ccc(Br)cc1-c1ccn[nH]1,30.8% (inactive)
10,Cc1ccc(N(CC(=O)Nc2cccc(C)c2)S(=O)(=O)c2cccc3nonc23)cc1,1.6% (inactive)
11,Cc1ncc(C23CC4CC(CC(C4)C2)C3)[nH]1,-14.8% (inactive)
12,O=C1C2=C(NC(=S)NC2c2ccc(Cl)cc2)NC(c2ccc(Cl)cc2)N1c1ccc(Cl)cc1 (stereo unspecified),34% [at 75 µM] (inactive)
13,Cc1ccc(C=Nc2ccccc2C(N)=O)cc1,-19.9% (inactive)
14,CC(C)CCn1c(SCC(=O)N2CC(=O)Nc3ccccc32)nc2scc(-c3cccs3)c2c1=O,8.29% (inactive)
15,c1coc(CNc2ncnc3ccccc23)c1,-7.32% (inactive)
16,C=CCNc1ncnc2ccc(Br)cc12,-22.4% (inactive)
17,CCOC(=O)N1CCN(S(=O)(=O)c2ccc(C(=O)NNc3nc4cc(C)cc(C)c4s3)cc2)CC1,27.3% (inactive)
18,c1ccc(CN2CCN(c3nc(-c4ccccc4)nc(-n4ccnc4)n3)CC2)cc1,-6.55% (inactive)
